PubChem BioAssay (Tox21)
Results filed as inconclusive are left out. The source made the active and inactive calls. Unless noted, calls come from the whole dose curve; as a rule, active = well fitted curve in the direction sought with a large enough effect in the repeat runs; inconclusive = weak or mixed curves; inactive = no such curve, though single readings can be large; an effect the other way counts as inactive or inconclusive.

Columns and labels:
[1] = target: Nuclear receptor subfamily 1 group I member 3 (Homo sapiens) (UniProt Q14994); experiment: qHTS assay to identify small molecule agonists of the constitutive androstane receptor (CAR) signaling pathway (AID 1224839);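 note: HepG2 cells stably carrying human CAR and a CYP2B6 luciferase reporter; series mostly up to about 92 µM; nearly all actives have a fitted effect of over 15% in size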
In short: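 Readout: firefly luciferase luminescence via ONE-Glo. System: HepG2 double-stable for hCAR and CYP2B6-2.2kb. Conditions: 15-point compound titration, PK11195 at 0.75 uM final, 24 h incubation.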

[2] = qHTS assay to identify small molecule antagonists of the estrogen related receptor signaling pathway with the pleiotropic PPARgamma coactivator (PGC) from Tox21 10K library - cell viability counter screen (AID 1224840; active = well fitted cell-killing curve with a large enough effect in the repeat runs, not every such curve was filed as active; note: nearly all actives have a fitted effect of over 40% in size)
In short: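 Seeded PGC/ERR cells (2,000/well, 6 h, 37 C/5% CO2) get compound by pin tool; 17.5 h incubation at 37 C; CellTiter-Fluor added, 30 min, fluorescence measured.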

[3] = qHTS assay to identify small molecule agonists of the hypoxia (HIF-1) signaling pathway - cell viability counter screen (AID 1224844; calls by dose curve; note: nearly all actives have a fitted effect of over 50% in size)
In short: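 HRE-bla ME-180; 0.5% dFBS; cpd 17 h, 37C, 5% CO2; CellTiter-Glo lum., 30 min RT, post-FRET read, same wells.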

[4] = qHTS assay to identify small molecule agonists of H2AX (AID 1224845; active = well fitted activation curve with a large enough effect in the signal ratio in the repeat runs, not every such curve was filed as active; the % refers to the signal ratio)
In short: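 Wild-type CHO-K1 cells plated overnight, then exposed 3 hr at 37C to compounds at 15 concentrations (0.76% DMSO). Lysed, then HTRF anti-pH2AX(S139)-cryptate/anti-H2AX-d2 detection after 24 hr at room temperature; emissions 665 and 620 nm.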

[5] = qHTS assay to identify small molecule agonists of the hypoxia (HIF-1) signaling pathway (AID 1224846; active = well fitted activation curve with a large enough effect in the signal ratio in the repeat runs, not every such curve was filed as active; the % refers to the signal ratio)
In short: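 Reporter induction in HRE-bla ME-180 cells is taken as agonism: cells sit 5 hrs after plating, receive compounds or DMSO only, incubate 17 hrs at 37C under 5% CO2, and are loaded with CCF4-AM for beta-lactamase FRET measurement.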

[6] = qHTS assay to identify small molecule agonists of H2AX - cell viability counter screen (AID 1224847; calls by dose curve; note: top concentration of the series differs between compounds; nearly all actives have a fitted effect of over 30% in size)
In short: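 For this counter screen, overnight-attached CHO-K1 cells received test compounds (15 concentrations, 0.76% DMSO final); 3 hr later at 37C, CellTiter-Glo reagent was added and luminescence recorded after 30 min at room temperature.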

[7] = qHTS RealTime-Glo MT Cell Viability Assay in HepG2 cells - 24 hour (AID 1224867); note: nearly all actives have a fitted effect of over 50% in size
In short: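 HepG2 suspension premixed with RealTime-Glo reagents is plated at 600 cells per well and left 5 h at 37 C/5% CO2. Compounds in DMSO then go in, and bioluminescence reflecting viable cell number is recorded over 40 h.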

[8] = qHTS RealTime-Glo MT Cell Viability Assay in HEK293 cells - 32 hour (AID 1224868); note: top concentration of the series differs between compounds; nearly all actives have a fitted effect of over 50% in size
In short: (§1)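 Reads taken at 0, 8, 16, 24, 32 and 40 h from the same wells. HEK293 cells (600/well) carried RealTime-Glo reagents from seeding, with compound added after a 5 h settle at 37 C.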

[9] = A CellTox Green Cytotoxicity Assay to monitor cytotoxicity in HEK293 cells - 0 hour (AID 1224869); note: nearly all actives have a fitted effect of over 50% in size
In short: (§2)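 Tox21 screen in HEK293: membrane-impermeant cyanine dye fluoresces on binding dead-cell DNA; compound pinned 5 h post-seeding, plates held at 37 C, signal read repeatedly through 40 h.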

[10] = qHTS RealTime-Glo MT Cell Viability Assay in HepG2 cells - 40 hour (AID 1224870); note: nearly all actives have a fitted effect of over 50% in size
In short: (§3)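 HepG2 cells mixed with RealTime-Glo MT reagents (NanoLuc plus cell-permeant prosubstrate) were seeded at 600 cells/well, incubated 5 h at 37 C/5% CO2, then pinned with compounds in DMSO; nonlytic luminescence tracked viability during 40 h treatment.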

[11] = A CellTox Green Cytotoxicity Assay to monitor cytotoxicity in HEK293 cells - 40 hour (AID 1224871); note: nearly all actives have a fitted effect of over 45% in size
In short: as §2

[12] = qHTS RealTime-Glo MT Cell Viability Assay in HEK293 cells - 16 hour (AID 1224872)
In short: as §1

[13] = qHTS RealTime-Glo MT Cell Viability Assay in HepG2 cells - 8 hour (AID 1224873); note: nearly all actives have a fitted effect of over 55% in size
In short: as §3

[14] = qHTS RealTime-Glo MT Cell Viability Assay in HEK293 cells - 40 hour (AID 1224874); details: RealTime-Glo luminescence; max response: hits give low values; note: nearly all actives have a fitted effect of over 50% in size
In short: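 HEK293 + NanoLuc + prosubstrate, 600 cells/well; 5 h, 37 C/5% CO2; compound 23 nL in DMSO by pintool; 37 C; luminescence read at 0, 8, 16, 24, 32 and 40 h time points.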

[15] = A CellTox Green Cytotoxicity Assay to monitor cytotoxicity in HEK293 cells - 24 hour (AID 1224875); note: series mostly up to about 77 µM; nearly all actives have a fitted effect of over 45% in size
In short: as §2

[16] = qHTS assay to identify small molecule antagonists of the estrogen related receptor signaling pathway with the pleiotropic PPARgamma coactivator (PGC) from Tox21 10K library (AID 1224841; call rule not given here)
In short: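 Test chemicals dissolved in DMSO were applied to pre-incubated (6 h) PGC/ERR cells at 2,000 cells/well for an 18 h, 37 C treatment; reporter luminescence was then read using One-Glo.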

[17] = qHTS assay to identify small molecule agonists of the estrogen related receptor signaling pathway with the pleiotropic PPARgamma coactivator (PGC) from Tox21 10K library (AID 1224842); note: nearly all actives have a fitted effect of over 15% in size
In short: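 PGC/ERR reporter cells (NTP line) were seeded 2,000 per well, rested 6 h at 37 C/5% CO2, then pin-dosed with compounds in DMSO for 18 h at 37 C; luciferase read by One-Glo luminescence after 30 min at room temperature.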

[18] = target: Thyrotropin receptor (Homo sapiens) (UniProt P16473); experiment: qHTS assay to identify small molecule agonists of the thyroid stimulating hormone receptor (TSHR) signaling pathway (AID 1224843; calls by dose curve; note: nearly all actives have a fitted effect of over 45% in size)
In short: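 Using 15 concentrations per compound in triplicate, cAMP production was monitored in TSHR-HEK293 cells after 30 min compound incubation at RT; HTRF reagents followed, with fluorescence intensity recorded after 1 h.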

[19] = qHTS assay to identify small molecule antagonists of the estrogen related receptor (ERR) signaling pathway from Tox21 library (AID 1224848); note: nearly all actives have a fitted effect of over 50% in size
In short: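 Tox21 10K compounds in DMSO tested for ERR pathway antagonism in NTP's ERR cell line; 18 h, 37 C exposure; ONE-Glo luminescence.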

[20] = qHTS assay to identify small molecule agonists of the estrogen related receptor (ERR) signaling pathway from Tox21 library (AID 1224849; calls by dose curve; note: nearly all actives have a fitted effect of over 15% in size)
In short: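 Tox21 compounds tested for ERR agonism in an NTP reporter cell line: 18 h treatment at 37 C, then ONE-Glo luminescence.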
% is set by controls: 0 for no effect and ±100 for the full control effect.

Sequence of Thyrotropin receptor (Homo sapiens) (P16473 whole entry, looked up): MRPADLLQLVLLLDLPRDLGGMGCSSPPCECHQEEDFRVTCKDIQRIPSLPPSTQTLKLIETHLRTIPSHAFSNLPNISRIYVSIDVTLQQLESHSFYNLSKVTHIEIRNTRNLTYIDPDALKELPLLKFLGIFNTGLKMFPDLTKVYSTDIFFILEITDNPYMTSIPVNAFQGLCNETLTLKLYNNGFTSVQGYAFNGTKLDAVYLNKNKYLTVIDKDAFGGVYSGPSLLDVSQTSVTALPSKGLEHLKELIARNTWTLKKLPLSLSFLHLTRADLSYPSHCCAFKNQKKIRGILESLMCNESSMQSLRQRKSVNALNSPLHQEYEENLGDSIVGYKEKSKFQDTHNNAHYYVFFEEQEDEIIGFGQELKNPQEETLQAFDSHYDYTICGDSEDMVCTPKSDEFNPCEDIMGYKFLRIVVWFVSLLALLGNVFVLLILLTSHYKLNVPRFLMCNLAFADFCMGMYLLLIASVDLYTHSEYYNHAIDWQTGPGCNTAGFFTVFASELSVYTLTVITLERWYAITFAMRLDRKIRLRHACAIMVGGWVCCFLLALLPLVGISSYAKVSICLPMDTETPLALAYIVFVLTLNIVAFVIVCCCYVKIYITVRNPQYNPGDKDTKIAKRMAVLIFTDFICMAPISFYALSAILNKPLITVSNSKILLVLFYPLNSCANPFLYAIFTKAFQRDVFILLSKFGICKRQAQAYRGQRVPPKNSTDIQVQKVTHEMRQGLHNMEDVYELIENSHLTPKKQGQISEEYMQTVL
Sequence of Nuclear receptor subfamily 1 group I member 3 (Homo sapiens) (Q14994 whole entry, looked up): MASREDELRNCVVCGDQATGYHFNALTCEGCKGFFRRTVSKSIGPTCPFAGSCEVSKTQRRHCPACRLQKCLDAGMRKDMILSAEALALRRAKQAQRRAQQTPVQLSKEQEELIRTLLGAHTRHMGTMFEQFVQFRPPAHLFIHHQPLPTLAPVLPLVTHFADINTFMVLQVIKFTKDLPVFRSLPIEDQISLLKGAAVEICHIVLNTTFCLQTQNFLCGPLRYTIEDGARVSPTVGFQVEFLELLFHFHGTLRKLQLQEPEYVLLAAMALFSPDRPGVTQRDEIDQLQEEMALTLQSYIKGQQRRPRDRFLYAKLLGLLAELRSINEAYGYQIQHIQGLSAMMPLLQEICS

FC(F)(F)/C(=N\OCC1OCCO1)c1ccc(Cl)cc1
inactive: Potency [1] | outcome [2] | outcome [3] | outcome [4] | outcome [5] | Potency [6] | outcome [7] | Potency [8] | Potency [9] | outcome [10] | Potency [11] | Potency [12] | outcome [13] | max response [14] 3.42% | Potency [15]

C[C@@H]1C[C@H]2[C@@H]3C[C@H](F)C4=CC(=O)C=C[C@]4(C)[C@@]3(F)[C@@H](O)C[C@]2(C)[C@@]1(O)C(=O)CO
inactive: Potency [1] | outcome [2] | Potency [16] | outcome [17] | outcome [18] | outcome [3] | outcome [4] | outcome [5] | Potency [6] | Potency [19] | outcome [20] | outcome [7] | Potency [8] | Potency [9] | outcome [10] | Potency [11] | Potency [12] | outcome [13] | max response [14] -1.4% | Potency [15]

Nc1ccc(S(=O)(=O)Nc2ccccn2)cc1
inactive: Potency [1] | outcome [2] | outcome [18] | outcome [3] | outcome [4] | Potency [6] | outcome [7] | Potency [8] | Potency [9] | outcome [10] | Potency [11] | Potency [12] | outcome [13] | max response [14] -4.15% | Potency [15]

C=CCOC(=O)c1ccc(C(=O)OCC=C)c(C(=O)OCC=C)c1
inactive: Potency [1] | outcome [2] | Potency [16] | outcome [17] | outcome [18] | outcome [4] | Potency [6] | Potency [19] | outcome [20] | outcome [7] | Potency [8] | Potency [9] | outcome [10] | Potency [11] | Potency [12] | outcome [13] | max response [14] 4.3%

Nc1c(NC/C=C\COc2cc(CN3CCCCC3)ccn2)c(=O)c1=O
inactive: activation [1] 4% [at 19 µM] | viability change, negative = cytotoxic [2] 8.26% [at 19 µM] | activation [18] 2.1% [at 19 µM] | activity change, negative = cytotoxicity [3] 1.18% [at 15.8 µM] | activation (H2AX phosphorylation) [4] -1.81% [at 31.6 µM] | activation [5] 0.659% [at 15.8 µM] | activity change, negative = cytotoxicity [6] 2.48% [at 31.6 µM] | activity change, negative = cytotoxicity [7] 1.59% [at 15.8 µM] | activity change, negative = cytotoxic [8] 2.38% [at 15.8 µM] | cytotoxicity [9] -1.89% [at 15.8 µM] | activity change, negative = cytotoxic [10] 1.19% [at 15.8 µM] | cytotoxicity increase [11] 6.78% [at 15.8 µM] | activity change, negative = cytotoxicity [12] 2.61% [at 15.8 µM] | max response [14] -0.39% | activity change [15] 3.31% [at 15.8 µM, hits give high values]

CC(C)C(=O)Nc1cccc(C(F)(F)F)c1
inactive: Potency [1] | outcome [2] | Potency [16] | outcome [17] | outcome [3] | outcome [4] | outcome [5] | Potency [6] | Potency [19] | outcome [20] | outcome [7] | Potency [8] | Potency [9] | outcome [10] | Potency [11] | Potency [12] | outcome [13] | max response [14] -2.33% | Potency [15]

CCCCCCCCCOCC1CO1 (stereo not drawn)
inactive: Potency [1] | outcome [2] | Potency [16] | outcome [17] | outcome [18] | outcome [3] | outcome [4] | outcome [5] | Potency [6] | Potency [19] | outcome [20] | outcome [7] | Potency [8] | Potency [9] | outcome [10] | Potency [11] | Potency [12] | outcome [13]

Nc1ccc(C(=O)OCC(O)CO)cc1 (stereo not drawn)
inactive: Potency [1] | outcome [2] | Potency [16] | outcome [17] | outcome [18] | outcome [3] | outcome [4] | outcome [5] | Potency [6] | Potency [19] | outcome [20] | outcome [7] | Potency [8] | Potency [9] | outcome [10] | Potency [11] | Potency [12] | outcome [13] | max response [14] 2.88%

CC(C)(CO)[C@@H](O)C(=O)NCCCO
inactive: Potency [1] | outcome [2] | Potency [16] | outcome [17] | outcome [18] | outcome [3] | outcome [4] | Potency [6] | Potency [19] | outcome [20] | outcome [7] | Potency [8] | Potency [9] | outcome [10] | Potency [11] | Potency [12] | outcome [13] | max response [14] 4% | Potency [15]

CCCCOC(=O)C(=O)OCCCC
inactive: Potency [1] | outcome [2] | Potency [16] | outcome [17] | outcome [3] | outcome [4] | Potency [6] | Potency [19] | outcome [20] | outcome [7] | Potency [8] | outcome [10] | Potency [11] | Potency [12] | outcome [13] | max response [14] 0.934%

CCC(=O)c1ccc(O)cc1
inactive: Potency [1] | outcome [2] | outcome [3] | outcome [4] | outcome [5] | Potency [6] | outcome [7] | Potency [8] | Potency [9] | outcome [10] | Potency [11] | Potency [12] | outcome [13] | max response [14] -7.06% | Potency [15]

NS(=O)(=O)c1cc2c(cc1Cl)NC(C(Cl)Cl)NS2(=O)=O (stereo not drawn)
inactive: Potency [1] | outcome [2] | outcome [18] | outcome [3] | outcome [4] | Potency [6] | outcome [7] | Potency [8] | Potency [9] | outcome [10] | Potency [11] | Potency [12] | outcome [13] | max response [14] 2.25% | Potency [15]

CC(=O)OC[C@H]1O[C@@H](OC(C)=O)[C@H](OC(C)=O)[C@@H]1OC(C)=O
inactive: Potency [1] | outcome [2] | Potency [16] | outcome [17] | outcome [18] | outcome [4] | outcome [5] | Potency [6] | Potency [19] | outcome [20] | outcome [7] | Potency [8] | Potency [11] | Potency [12] | outcome [13] | max response [14] 5.33% | Potency [15]

NS(=O)(=O)c1cc2c(cc1Cl)NC(CC1CCCC1)NS2(=O)=O (stereo not drawn)
inactive: Potency [1] | outcome [2] | outcome [18] | outcome [4] | Potency [6] | outcome [7] | Potency [8] | Potency [9] | outcome [10] | Potency [11] | Potency [12] | outcome [13] | max response [14] 5.55% | Potency [15]

CC(C)(C)c1ccc(C=O)cc1
inactive: Potency [1] | outcome [2] | outcome [18] | outcome [3] | outcome [4] | outcome [5] | Potency [6] | outcome [7] | Potency [8] | Potency [9] | outcome [10] | Potency [12] | max response [14] 0.97% | Potency [15]
